From PubChem BioAssay (NCI)
About 83,000 compounds went through this panel and 20% of them were active in at least one assay; those are over-represented in the sample as a whole.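 Note: values are percent growth. 100 is the growth of untreated cells, values between 100 and 0 indicate rising inhibition; between -100 and 0 indicates cell death.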 Unmarked numbers belong to inactive results. Calls of active or inactive are those of the source. Rule for the calls: active = growth percent below 10; inactive = the rest.

test system: SF-295 CNS; test: NCI-60 one-dose screen, 48 h (100 = growth as untreated, 0 = no growth, -100 = all killed); conditions: 10 µM

Structure (SMILES) | growth
CCc1ccc(-c2ccc(-n3nc(C)c4c(N)nc(Cc5ccccc5)nc43)cc2)cc1 | 70.8%
O=[N+]([O-])c1ccc2ncccc2c1Cl | -0.464% (active)
Cc1ccc(-n2nnnc2N)c(C)c1 | 96.7%
Oc1ccc(-c2[nH]c3ccccc3c2-c2nc3ccccc3o2)cc1 | 72.1%
CCc1ccc(C2=NN(c3ccc(S(C)(=O)=O)cc3)C(=O)CC2)cc1 | 9.24% (active)
COc1ccc(-c2nn(-c3cccc(Cl)c3)cc2-c2c(C#N)c(=O)n3[nH]c(-c4ccc(C)cc4)nc3c2C#N)cc1 | 23.6%
O=C1c2ccccc2C(=O)c2c1ccc(C(Br)Br)c2[N+](=O)[O-] | 92.8%
CCOC(=O)CC(S(=O)(=O)c1ccccc1)S(=O)(=O)c1ccccc1 | 108%
CC(=O)Nc1ccc(S(=O)(=O)c2ccnc3cc(Cl)ccc23)cc1 | 97.2%
O=C(Nc1cc([N+](=O)[O-])c2[nH]c(=O)c3ccccc3c2c1)C(F)(F)F | 80.8%
COc1cc2c(cc1NC(=O)C(F)(F)F)-c1ccc(NC(=O)C(F)(F)F)cc1C2 | 83.4%
COc1ccc(/C(C#N)=C/c2cccc(OC)c2OC)cc1 | 75.3%
C/C(=C/CCC(C)[C@@H]1CC[C@]2(C)C3=C(CC[C@@]12C)[C@@]1(C)CCC(=O)C(C)(C)[C@@H]1CC3)C(=O)O (some centres not stated) | -90.5% (active)
N#CC1=CC2CN(Cc3ccccc3)C1C1C(=O)N(c3ccccc3)C(=O)C21 (configuration not stated) | 98.7%
COC(=O)C1OC1c1cc([N+](=O)[O-])ccc1OC (configuration not stated) | 100%
O=c1cn[nH]c2ccc(Br)cc12 | 107%
COc1cc(CNC(=O)C2CSC3(C)c4ccccc4C(=O)N23)cc(OC)c1OC (configuration not stated) | 104%
O=C1/C=C/[C@@H](O)[C@@H]2C[C@@H](O)C[C@H]2/C=C/CCC[C@H](C(F)(F)F)O1 | 78%
O=C1CCn2c1c(O)c1ccccc1c2=O | 97.2%

Structure (SMILES) | growth
COc1ccc(/C(=N\N)C(=O)c2ccccc2)cc1 (tested in a mixture with another compound) | 89%
O=C(CCl)Nc1ccc(Cc2ccc(NC(=O)CCl)cc2)cc1 | 70.1%
CCOC(=O)C1=CSC2=NC3=C(CCC/C3=C\c3cc(OC)c(OC)c(OC)c3)C(c3cc(OC)c(OC)c(OC)c3)N12 (configuration not stated) | 55.8%
C=CCSC(CC)(CC)C(=O)NC | 105%
CCN(CCCNc1cc2c(c(N)c1S(=O)(=O)O)C(=O)c1ccccc1C2=O)c1ccccc1 | 111%
Cc1ccc(S(=O)(=O)N/N=C2\CCCc3ccccc32)cc1 | 104%
COc1cc(-c2nn(-c3cccc(NC(=O)CCNc4ccc(N5CCOCC5)cc4)c3)cc2-c2ccncc2)ccc1Cl | 13.4%
COc1cc2c(cc1NC(=O)C(Cl)Cl)-c1ccc(NC(=O)C(Cl)Cl)cc1C2 | -12.8% (active)
OCC1OC2C(NC(=S)N2c2ccccc2)C(O)C1O (configuration not stated) | 99.8%
Cc1cc(O)ccc1C1=NN(c2ccc(S(C)(=O)=O)cc2)C(=O)CC1 | 32.1%
Cc1c(Cl)cccc1NC(=O)CN1CCOCC1 | 99.3%
O=C1c2ccccc2C(=O)c2c1ccc(C(Br)Br)c2Cl | 90.5%
CC[C@@H](C(=O)[C@@H](C)[C@@H](O)[C@H](C)[C@@H]1O[C@@H]([C@@H](CC)C(=O)N(CC)CC)CC[C@@H]1C)C1O[C@]2(C=CC(=O)[C@]3(CC[C@@](C)([C@H]4CC[C@](O)(CC)[C@H](C)O4)O3)O2)[C@H](C)C[C@@H]1C (some centres not stated) | 4.86% (active)
COc1cc(C(=O)n2nc(-c3cc(OC)c(OC)c(OC)c3)nc2N)cc(OC)c1OC | 92.7%
COc1ccc(C(=O)N2C=Cc3ccccc3C2C#N)cc1 (configuration not stated) | 99.2%
COc1ccc(-c2nn(-c3cccc(Cl)c3)cc2-c2cc(-c3ccccc3)[nH]c(=O)c2C#N)cc1 | -36% (active)
CCOC(=O)C1C(C(=O)OCC)C2C(=O)C3C(C(=O)OCC)C(C(=O)OCC)C3C(=O)C12 (configuration not stated) | 101%
CC1=CC2C(C(O)CC3(C)C2CC(C)C32OCOC23COCO3)C2(C)C/C(=C/O)C(=O)C=C12 (configuration not stated) | 79.5%
